In the library only some 7.9% were active in any assay of this set; here they are far more common.
KB-3-1 cytotox – KB-3-1 parental cell cytotoxicity. KB-3-1 viability, CellTiter-Glo ATP luminescence, 72 h. Potency, µM (titrated, usually from 46.1 µM), usual class: cytotoxic. 400,000 compounds, 1.4% hits; further: on the % scale 0 is the no-effect control and ±100 the full control effect; nearly all actives have a fitted effect of over 60% in size
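Screening of KB-3-1 cells (DMEM, 10% FBS, phenol-red free) ran from lowest to highest compound concentration; after 72 h at 37 °C viability was read luminescently and curves fitted.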
HT1080-NT tox – kills 2HG-producing HT-1080-NT fibrosarcoma cells. 360,000 compounds, 1.6% hits. Potency, µM (doses to about 46.1 µM), inactives show top-dose activity, negative = less viability, hits mostly cytotoxic. HT-1080-NT fibrosarcoma viability, CellTiter-Glo ATP luminescence, 48 h. AID 686970;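 further: NT is the 2HG producing partner of a matched IDH1 knockdown line; 0% = DMSO-treated cells and -100% = media-only wells without cells; nearly all actives have a fitted effect of over 55% in size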
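Toxicity toward the 2HG-producing NT line was scored as %Activity, normalised to DMSO and no-cell wells, from CellTiter-Glo luminescence after 48 hours' treatment.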
KB-V1 cytotox – kills drug-selected multidrug resistant KB-V1 cells; KB-V1 MDR cells viability, CellTiter-Glo, 72 h; Potency, µM (series often up to 46.1 µM), hits mostly cytotoxic; 400,000 compounds, 3.4% hits; further: on the % scale 0 is the no-effect control and ±100 the full control effect; nearly all actives have a fitted effect of over 60% in size
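KB-V1 cells (P-gp-expressing MDR subline of KB-3-1) in phenol-red-free DMEM with 10% FBS were exposed to library compounds over a concentration series for 72 h at 37 degrees C. Viability read by CellTiter-Glo luminescence; concentration-effect curves fitted after normalization.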
MCF10A rerep – inducers of DNA re-replication in MCF 10A breast cells | 350,000 compounds, 2.9% hits | MCF 10A DNA re-replication, Hoechst nuclear intensity, 48 h | AID 624296 | Potency, µM (doses to about 46.1 µM), without a hit: at the top dose activity, positive = re-replication, hits mostly activators; further: % of control where 0% means no effect; nearly all actives have a fitted effect of over 50% in size
HT1080 IDH1KD tx – HT-1080 IDH1 knockdown cell toxicity (counter line); HT-1080 IDH1 knockdown viability, ATP luminescence, 48 h; Potency, µM (titrated, usually from 46.1 µM), inactives show at the highest dose activity, negative = toxicity, usual class: cytotoxic; 360,000 compounds, 2% hits; AID 686971;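 further: 0% = DMSO wells and -100% = cell-free medium wells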
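CellTiter-Glo luminescence after 48 h compound exposure at 37 degrees C of IDH1-knockdown HT-1080 cells in 5% FBS RPMI. %Activity scaled between DMSO wells and cell-free media wells, with curves fitted and assigned curve classes.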
SW480 rerep – DNA re-replication induction in SW480 cells. SW480 DNA re-replication, Hoechst DNA content imaging, 48 h. 340,000 compounds, 1.8% hits. Potency, µM (series often up to 46.1 µM), for inactives: at the highest dose re-replication activation, actives largely listed as activators; further: % of control where 0% means no effect; nearly all actives have a fitted effect of over 55% in size
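Per well, 250 cells were exposed to pinned compound for 48 hr. Nuclear DNA was visualised with Hoechst (40 min, 37 C) and total object intensity recorded by fluorescence scanning.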
* hit, by the source's call; i = inactive; ? = inconclusive; / = not tested or not shown; [ ] = another dose, or the depositor's remark. The call rests on the fitted dose curve; in most records, active means well fitted curve in the direction sought with a large enough effect; inconclusive means small, poorly fitted or top-dose-only effect, or another doubt; inactive means no such curve, though single readings can be large; an effect the other way counts as inactive or inconclusive. Potency means the concentration at half of the fitted maximal effect.

SMILES	KB-3-1 cytotox	HT1080-NT tox	KB-V1 cytotox	MCF10A rerep	HT1080 IDH1KD tx	SW480 rerep
CC1(C)CC(=O)C2=C(C1)OC(N)=C([N+](=O)[O-])C2c1ccc(C#N)s1 (centres undefined)	?	-2.4%	i	-1.1%	-11.1%	?
Cc1ccc(C(=O)CN2CCOCC2)cc1	i	/	i	/	/	/
Cc1ccc(C(C)(C)C)c(OCC(=O)Nc2ccc(Cl)cc2C(=O)c2ccccc2)c1	i	/	i	/	/	/
COc1cc2c(cc1O)CC[C@@H]1[C@@H]2CC[C@]2(C)[C@@H](O)CC[C@@H]12	1.64µM*	?	5.8µM*	?	?	3.26µM*
O=c1[nH]c2ccccc2n1C1CCN(C(c2ccccc2)c2nnnn2-c2ccc3c(c2)OCCO3)CC1 (centres undefined)	?	?	16.4µM*	/	?	/
c1ccc(C(c2ccccc2)N2CCN(c3ccc4ccccc4n3)CC2)cc1	i	-10.6%	i	?	-23.1%	-5.0%
COc1ccc(C=C(C#N)c2ccc(OC)cc2)cc1	18.4µM*	-0.6%	?	?	-11.4%	?
Cc1ccccc1N1C(=O)NC(=O)/C(=C\c2cc(Br)c(N3CCOCC3)o2)C1=O	i	1.0%	i	7.31µM*	-2.0%	?
COc1cc(CC2C(=O)N(C)C(=O)N(C)C2=O)ccc1OCc1ccccc1	i	9.9%	?	5.17µM*	6.4%	?
O=C(OCC1OC(n2cnc3c(N(C(=O)c4ccccc4)C(=O)c4ccccc4)ncnc32)C(O)C1F)c1ccccc1 (centres undefined)	i	?	i	23.8%	?	?
CCC(C)OC(=O)c1c(N)n(Cc2cccs2)c2nc3ccccc3nc12 (centres undefined)	?	-16.2%	i	11.6µM*	?	?
COc1cccc(/C=C/c2nc3ccccc3c(=O)n2-c2ccc(Cl)cc2)c1OC	i	/	i	/	/	/
CC(C)N1CC=C(c2c[nH]c3ccccc23)CC1	2.06µM*	-16.1%	i	40.9%	-19.9%	11.6%
O=C1NC2C(O)C(O)C(O)C(O)C2c2cc3c(c(O)c21)OCO3 (centres undefined)	?	0.461µM*	0.517µM*	14.2%	0.231µM*	16.6%
CCOC(=O)[C@]12Cc3cc(OC)ccc3[C@H]1N(C(C)C)C(=O)c1cc(OC)ccc12	10.3µM*	20.6µM*	6.51µM*	/	20.6µM*	/
CC(=O)O[C@@]12CO[C@@H]1C[C@@H](O)[C@@]1(C)C(=O)[C@H](O)C3=C(C)[C@@H](OC(=O)[C@H](O)[C@@H](NC(=O)c4ccccc4)c4ccccc4)C[C@@](O)([C@@H](OC(=O)c4ccccc4)C12)C3(C)C (some centres undefined)	0.0103µM*	0.206µM*	i	?	0.013µM*	8.2µM*
O=C(O)c1ccc(N=Cc2c(O)[nH]c(=O)[nH]c2=O)cc1	i	18.9%	?	-1.2%	14.5%	1.8%
C/C(CC(c1ccccc1)c1c(O)c2ccccc2oc1=O)=N\NC(N)=S (centres undefined)	i	0.0%	?	-31.0%	8.7%	16.4µM*
O=C(c1ccc2c(c1)ncn2-c1ccc(F)cc1F)N1CCC2(CC1)OCCO2	?	14.6µM*	?	?	?	?
C[C@]12CC[C@H]3[C@@H](CC[C@]4(O)C[C@@H](O)CC[C@]34C=O)[C@@]1(O)CC[C@@H]2C1=CC(=O)OC1	0.517µM*	1.16µM*	0.92µM*	?	0.651µM*	2.59µM*
CC1(C)C(=O)CCC2C1=CCC1C2CCC2(C)C(O)CCC12 (centres undefined)	i	1.9%	i	7.4%	-1.2%	-1.2%
c1ccc2c(c1)cc1ccc3cccc4ccc2c1c34	i	-2.0%	i	?	-4.8%	20.6µM*
CCN(CC)C1=NC(=[N+](CC)CC)c2ccccc21	10.3µM*	?	i	?	12.6µM*	?
COc1ccc(F)cc1CN1CCN(C(=O)CCC(=O)Nc2nnc(CC(C)C)s2)CC1	i	-2.9%	i	18.4µM*	-4.0%	?
NC(=O)CN1CC(O)CC1=O (centres undefined)	/	/	/	0.6%	/	-2.0%
SMILES	KB-3-1 cytotox	HT1080-NT tox	KB-V1 cytotox	MCF10A rerep	HT1080 IDH1KD tx	SW480 rerep
CC12Cc3cnoc3C=C1CCC1C2CCC2(C)C1CCC2(C)O (centres undefined)	6.51µM*	2.7%	?	?	1.5%	1.1%
O=c1oc2cccnc2n1CCS(=O)(=O)c1ccc(F)cc1	i	-11.2%	i	20.6µM*	-3.0%	?
CC(C)COP(=O)(c1ccc(N(C)C)cc1)C(Nc1ccccc1)c1ccccc1 (centres undefined)	?	-11.5%	?	?	-5.8%	?
O=C(CCl)c1ccc(Oc2ccc(C(=O)CCl)cc2)cc1	/	/	/	26.6µM*	/	17.7%
NCC(=O)c1cccc([N+](=O)[O-])c1	i	/	i	/	/	/
CC(C)c1ccc(Oc2cccc3c2S(=O)(=O)N(C2CCCC2)CC(COCc2ccccc2)O3)cc1 (centres undefined)	i	-6.3%	i	-52.0%	-0.1%	-13.2%[9.22 µM]
CC(C)(C)NS(=O)(=O)c1cccc(S(=O)(=O)c2cccc(S(=O)(=O)NC(C)(C)C)c2)c1	i	?	14.6µM*	21.1%	?	?
Cc1cc(C)c(N)cc1C	i	21.8%	i	?	7.1%	?
O=C(c1ccc2c(c1)N(Cc1ccc(F)cc1)CCS2)N1CCC2(CC1)OCCO2	i	-12.0%	i	?	0.1%	24.5%
O=P(Oc1ccccc1)(Oc1ccccc1)C(Nc1ccccc1)c1ccccc1 (centres undefined)	?	-26.7%	13µM*	?	-10.0%	17.6%
CN1CCc2c(C#N)c(Cl)nc(Cl)c2C1	i	-18.8%	?	?	0.1%	2.31µM*
Cc1[nH]c(=O)[nH]c(=O)c1/C=C/C(=O)OCC(C)C	i	17.2%	?	-5.5%	1.5%	?
CCn1c(=O)oc2cc(NC(=O)CCl)ccc21	?	8.2µM*	?	?	5.17µM*	?
O=C1Nc2ccccc2/C1=C/c1cnc[nH]1	i	-6.7%	?	?	?	?
Cc1nc2ccccc2c(=O)n1/N=C/c1cc(Br)cc(Br)c1O	i	-25.0%	i	26.9%	?	7.31µM*
CC(C)n1c(=O)c(C=Nc2cccc([N+](=O)[O-])c2)c(O)n(CCc2ccccc2)c1=O	i	-9.3%	i	23.1µM*	-11.2%	-2.9%

High-throughput results as filed in PubChem.
